# In PubChem BioAssay (NCATS):
# Inconclusive results are not listed. Entries that show only a call come without a potency. The source made the active and inactive calls. Unless noted, calls follow the shape of the dose curve; as a rule, active = well fitted curve in the direction sought with a large enough effect; inconclusive = small, poorly fitted or top-dose-only effect, or another doubt; inactive = no such curve, though single readings can be large; an effect the other way counts as inactive or inconclusive.
# Key:
# [1] = AP1 Signaling Pathway (AID 357; active = well fitted curve in either direction with a large enough effect, not every such curve was filed as active;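 also: ME-180 reporter cells stimulated with EGF at its EC50 level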)
# Summary of the method: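 In this screen, ME-180 cells in Opti-MEM with 0.5% dialyzed FBS received EC50 EGF and compound titrations for 5 h. AP-1 reporter beta-lactamase was detected via CCF4 ratio, giving AC50 for positive and negative modulators.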
# [2] = NFAT Signaling Pathway (AID 444; active = well fitted curve in either direction with a large enough effect, not every such curve was filed as active;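 also: carbachol stimulus at about its EC50 of 1 µM final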); conditions: Jurkat NFAT-bla M1, carbachol, beta-lactamase ratio, 5 h; at 17.2 µM (top of the series) unless noted
# Summary of the method: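 Jurkat cells carrying an NFAT-driven β-lactamase reporter and co-transfected muscarinic M1 receptor were treated with compound plus carbachol (1 uM final, an EC50 level) for 5 h at 37 °C. CCF4 loading followed for 1 h at RT; 460/530 nm ratio gave %activity.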
# [3] = Stat Signaling Pathway (AID 446; active = well fitted curve in either direction with a large enough effect, not every such curve was filed as active;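 also: ME-180 cervical cancer cells given 40 pM IL-6 alongside compound; SIE-controlled beta-lactamase reporter measured as 460/530 nm FRET emission ratio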)
# Summary of the method: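 Compound effects on IL-6-induced STAT reporter activity were measured in ME-180 cells. After overnight culture, cells were co-treated with 40 pM IL-6 for 5 hrs before beta-lactamase substrate loading at room temperature.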
# [4] = biological target: Glucocorticoid receptor (Homo sapiens) (UniProt P04150); assay: GR-GFP Redistribution (AID 450;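 active = compounds whose dose series gives a full or clear partial fitted curve of increased nuclear translocation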; also: potency is read from the fitted curve at half-maximal effect); conditions: U2OS GR-GFP nuclear translocation, laser cytometry, 2 h
# [5] = biological target: Glucocorticoid receptor (Homo sapiens) (UniProt P04150); assay: GR-EFC Redistribution (AID 451; calls by dose curve; also: potency is read from the fitted curve at half-maximal effect); conditions: CHO-K1 GR-EFC translocation, beta-gal luminescence, 2 h
# Summary of the method: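 CHO-K1 cells stably expressing nuclear-localized β-gal enzyme acceptor and GR fused C-terminally to the enzyme donor fragment; ligand-driven nuclear translocation restores β-gal by complementation. Compounds titrated up to 46 uM final, 2 h at 37 °C; luminescence read.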
# [6] = biological target: Mitogen-activated protein kinase 10 (Mus musculus) (UniProt Q61831); assay: JNK3 AlphaScreen Assay (AID 530; active = well fitted curve in either direction with a large enough effect, not every such curve was filed as active;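 also: kinase came from lysate of stimulated human HepG2 cells; signal reports phosphorylation of biotinylated GST-cJun 1-79 at Ser73 with 10 µM ATP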)
# Summary of the method: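 Biotinylated GST-cJun(1-79) served as substrate for JNK3 in HepG2 lysates stimulated with IL-1beta and TNF-alpha. ATP was 10 uM final, pH 7.6. Ser73 phosphorylation was quantified by AlphaScreen (680 nm excitation).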
# [7] = biological target: 3',5'-cyclic-AMP phosphodiesterase 4B (Homo sapiens) (UniProt Q07343); assay: qHTS Assay for Inhibitors of PDE-IV (AID 607; active = well fitted activation curve with a large enough effect in the main read-out, with a control signal flat, not every such curve was filed as active)
# Summary of the method: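 ACTOne HEK293 cells carry a modified cAMP-gated CNG channel and express endogenous PDE4; plated 1000 cells/well, compounds up to 22.9 uM final. Membrane-potential dye fluorescence (ex 535/em 590) was read; parental cells received 10 uM forskolin + 100 uM RO 20-1724.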
# [8] = qHTS Assay for Lipid Storage Modulators (AID 1519; calls by dose curve); conditions: Drosophila S3 cells, BODIPY lipid droplet/cell ratio, laser cytometry, cells loaded with oleic acid; for activity change, negative = inhibition: at 25.7 µM (top of the series)
# Summary of the method: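 Cells seeded at 5,000 per well were treated with compounds over a concentration series and loaded with oleic acid (400 uM, as added). Lipid droplet fluorescence (488 nm excitation, 500-530 nm channel) was read by laser-scanning cytometry and normalized to 20 uM Triacsin C.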
# [9] = biological target: ATP-dependent 6-phosphofructokinase (Trypanosoma brucei brucei) (UniProt O15648); assay: qHTS Assay to Find Inhibitors of T. brucei phosphofructokinase: hit validation (AID 492961);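 also: luminescence reports ADP formed as PFK phosphorylates fructose-6-phosphate with ATP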
# Summary of the method: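 Percent activity derived from corrected luminescence, normalized between 0x and 1x enzyme controls, then fitted to concentration-response curves. Conditions: 1.25 nM PFK, 0.1 mM ATP, 0.5 mM F6P, 45 min RT.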
# [10] = biological target: Ubiquitin carboxyl-terminal hydrolase 1 (Homo sapiens) (UniProt O94782); assay: Inhibitors of USP1/UAF1: Pilot qHTS (AID 504865);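 also: rhodamine fluorescence freed from ubiquitin-rhodamine substrate followed over time; top concentration of the series differs between compounds; nearly all actives have a fitted effect of over 35% in size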
# Summary of the method: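 1nM USP1/UAF1 + cpd, 15 min RT; start w/ Ub-Rho 150nM final; kinetic FL 480/540 nm, 6 reads q60 s. Buffer 50mM HEPES pH 7.8, 0.5mM EDTA, 1mM TCEP, 0.01% Tween-20, 0.1 mg/ml BSA.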
# [11] = biological target: Luciferin 4-monooxygenase (Photinus pyralis) (UniProt P08659); assay: Biochemical firefly luciferase enzyme assay for NPC (AID 624030);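 also: purified P. pyralis luciferase at 10 nM with luciferin and ATP substrate; nearly all actives have a fitted effect of over 70% in size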
# Summary of the method: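 Counter-screen for direct inhibition of the luciferase enzyme by approved-drug library compounds, run at 10 nM enzyme in 50 mM Tris acetate (final). Luminescence was read within 5 min of enzyme-buffer addition and normalized to PTC124 versus DMSO (0%).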
# [12] = S16 Schwann cell PMP22 intronic element firefly luciferase assay (AID 624032); also: nearly all actives have a fitted effect of over 30% in size
# Summary of the method: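 Rat S16 Schwann cells stably carrying a PMP22 intronic element-driven Fluc reporter were seeded overnight, then exposed to compounds for 24 h at 37 °C. Luminescence was normalized to PTC124 (positive control) and DMSO (0% activity).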
# [13] = qHTS profiling for inhibitors of Plasmodium falciparum proliferation (AID 504749); also: nearly all actives have a fitted effect of over 60% in size; conditions: P. falciparum in erythrocytes, SYBR Green DNA, 72 h
# Summary of the method: (§1)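 Fluorescence of SYBR Green-bound parasite DNA, read at 485/535 nm, served as the growth measure. Infected erythrocytes were cultured with compound 72 h; artemisinin (0.29 uM) and DMSO wells defined the normalization range.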
# AS120 = assay: as above; conditions: P. falciparum in erythrocytes, SYBR Green DNA, 72 h; series mostly up to 12.8 µM
# Summary of the method: as §1
# C2A = assay: as above; conditions: P. falciparum in erythrocytes, SYBR Green DNA, 72 h; series mostly up to 12.8 µM
# Summary of the method: as §1
# CP238 = assay: as above; conditions: P. falciparum in erythrocytes, SYBR Green DNA, 72 h; series mostly up to 12.8 µM
# Summary of the method: as §1
# CP250 = assay: as above; conditions: P. falciparum in erythrocytes, SYBR Green DNA, 72 h; series mostly up to 12.8 µM
# Summary of the method: as §1
# CP252 = assay: as above; conditions: P. falciparum in erythrocytes, SYBR Green DNA, 72 h; series mostly up to 12.8 µM
# Summary of the method: as §1
# HB3 = assay: as above; conditions: P. falciparum in erythrocytes, SYBR Green DNA, 72 h; series mostly up to 12.8 µM
# Summary of the method: as §1
# SC27B = assay: as above; conditions: P. falciparum in erythrocytes, SYBR Green DNA, 72 h; series mostly up to 12.8 µM
# Summary of the method: as §1
# [14] = measured here: cell count channel max response
# [15] = measured here: lipid channel max response
# [16] = at 12.8 µM (top of the series), parasite line A
# [17] = at 12.8 µM (top of the series), parasite line B
# Sequence of Glucocorticoid receptor (Homo sapiens) (P04150 whole entry, looked up, the tested form may be a part): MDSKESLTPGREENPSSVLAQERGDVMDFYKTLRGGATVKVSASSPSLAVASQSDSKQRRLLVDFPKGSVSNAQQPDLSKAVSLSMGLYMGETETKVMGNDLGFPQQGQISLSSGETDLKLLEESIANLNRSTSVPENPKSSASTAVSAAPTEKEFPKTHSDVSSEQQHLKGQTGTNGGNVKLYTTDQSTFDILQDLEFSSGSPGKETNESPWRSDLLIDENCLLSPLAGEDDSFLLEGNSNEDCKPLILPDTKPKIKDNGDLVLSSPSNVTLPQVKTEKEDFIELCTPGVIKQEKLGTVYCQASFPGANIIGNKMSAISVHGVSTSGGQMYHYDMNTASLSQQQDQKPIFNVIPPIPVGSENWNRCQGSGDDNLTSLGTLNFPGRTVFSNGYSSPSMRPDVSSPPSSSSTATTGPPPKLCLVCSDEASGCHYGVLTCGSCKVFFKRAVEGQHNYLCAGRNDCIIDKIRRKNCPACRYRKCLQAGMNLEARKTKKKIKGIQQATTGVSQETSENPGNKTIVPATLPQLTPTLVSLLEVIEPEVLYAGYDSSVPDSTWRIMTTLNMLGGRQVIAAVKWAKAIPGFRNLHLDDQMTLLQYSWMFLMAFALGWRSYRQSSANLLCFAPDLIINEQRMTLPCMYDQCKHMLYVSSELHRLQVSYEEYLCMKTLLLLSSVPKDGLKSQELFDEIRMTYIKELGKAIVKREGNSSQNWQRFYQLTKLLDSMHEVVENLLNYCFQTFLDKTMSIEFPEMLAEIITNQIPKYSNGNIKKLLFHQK
# Sequence of 3',5'-cyclic-AMP phosphodiesterase 4B (Homo sapiens) (Q07343 whole entry, looked up): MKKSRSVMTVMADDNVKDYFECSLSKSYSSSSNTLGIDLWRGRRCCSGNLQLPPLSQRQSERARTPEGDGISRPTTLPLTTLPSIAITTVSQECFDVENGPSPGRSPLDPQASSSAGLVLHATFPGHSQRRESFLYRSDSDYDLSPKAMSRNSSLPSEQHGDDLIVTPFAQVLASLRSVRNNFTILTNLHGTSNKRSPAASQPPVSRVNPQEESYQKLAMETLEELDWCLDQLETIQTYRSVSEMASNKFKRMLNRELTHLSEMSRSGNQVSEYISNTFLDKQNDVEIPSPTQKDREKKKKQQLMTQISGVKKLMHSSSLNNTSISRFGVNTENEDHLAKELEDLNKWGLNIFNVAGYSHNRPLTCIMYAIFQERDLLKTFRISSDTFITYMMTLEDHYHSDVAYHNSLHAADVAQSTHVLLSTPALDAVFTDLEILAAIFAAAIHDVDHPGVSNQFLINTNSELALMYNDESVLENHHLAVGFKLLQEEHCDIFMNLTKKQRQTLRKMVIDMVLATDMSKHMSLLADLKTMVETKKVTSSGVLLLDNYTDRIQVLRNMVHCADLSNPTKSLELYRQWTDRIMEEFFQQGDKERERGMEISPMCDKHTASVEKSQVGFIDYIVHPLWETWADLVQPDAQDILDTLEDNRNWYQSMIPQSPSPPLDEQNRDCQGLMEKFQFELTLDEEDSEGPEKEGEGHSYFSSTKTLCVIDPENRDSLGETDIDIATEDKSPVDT
# Sequence of ATP-dependent 6-phosphofructokinase (Trypanosoma brucei brucei) (O15648 whole entry, looked up): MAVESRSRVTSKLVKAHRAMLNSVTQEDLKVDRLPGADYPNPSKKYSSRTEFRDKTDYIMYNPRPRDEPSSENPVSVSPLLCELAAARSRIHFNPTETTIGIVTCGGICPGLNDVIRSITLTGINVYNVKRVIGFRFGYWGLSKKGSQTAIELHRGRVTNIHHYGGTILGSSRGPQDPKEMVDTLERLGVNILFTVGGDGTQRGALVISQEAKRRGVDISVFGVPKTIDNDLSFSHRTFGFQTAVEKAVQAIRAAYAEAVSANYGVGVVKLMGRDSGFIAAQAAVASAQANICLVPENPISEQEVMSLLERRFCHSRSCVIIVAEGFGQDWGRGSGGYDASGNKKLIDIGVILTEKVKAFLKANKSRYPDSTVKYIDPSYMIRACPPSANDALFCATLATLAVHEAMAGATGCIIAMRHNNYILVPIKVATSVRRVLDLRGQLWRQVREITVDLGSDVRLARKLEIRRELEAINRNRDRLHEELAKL
# Sequence of Ubiquitin carboxyl-terminal hydrolase 1 (Homo sapiens) (O94782 whole entry, looked up): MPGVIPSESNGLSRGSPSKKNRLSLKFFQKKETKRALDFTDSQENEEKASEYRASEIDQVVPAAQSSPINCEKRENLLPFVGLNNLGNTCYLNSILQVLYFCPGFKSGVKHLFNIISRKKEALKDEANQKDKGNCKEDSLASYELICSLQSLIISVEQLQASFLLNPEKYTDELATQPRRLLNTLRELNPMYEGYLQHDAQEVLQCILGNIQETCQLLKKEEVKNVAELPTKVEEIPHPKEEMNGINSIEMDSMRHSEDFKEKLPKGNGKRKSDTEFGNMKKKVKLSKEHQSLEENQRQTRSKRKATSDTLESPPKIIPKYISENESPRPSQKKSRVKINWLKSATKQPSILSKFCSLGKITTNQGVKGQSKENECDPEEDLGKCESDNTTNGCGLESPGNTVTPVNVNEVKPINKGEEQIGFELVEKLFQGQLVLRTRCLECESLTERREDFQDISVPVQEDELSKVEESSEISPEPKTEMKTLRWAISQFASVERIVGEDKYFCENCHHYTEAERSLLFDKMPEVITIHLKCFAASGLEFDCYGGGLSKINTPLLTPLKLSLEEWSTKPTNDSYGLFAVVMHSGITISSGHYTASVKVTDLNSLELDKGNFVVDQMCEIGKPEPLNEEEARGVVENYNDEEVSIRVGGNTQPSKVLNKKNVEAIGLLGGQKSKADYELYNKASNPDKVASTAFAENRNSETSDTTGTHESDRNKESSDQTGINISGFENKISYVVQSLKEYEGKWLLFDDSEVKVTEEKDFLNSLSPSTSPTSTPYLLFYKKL
# Sequence of Luciferin 4-monooxygenase (Photinus pyralis) (P08659 whole entry, looked up): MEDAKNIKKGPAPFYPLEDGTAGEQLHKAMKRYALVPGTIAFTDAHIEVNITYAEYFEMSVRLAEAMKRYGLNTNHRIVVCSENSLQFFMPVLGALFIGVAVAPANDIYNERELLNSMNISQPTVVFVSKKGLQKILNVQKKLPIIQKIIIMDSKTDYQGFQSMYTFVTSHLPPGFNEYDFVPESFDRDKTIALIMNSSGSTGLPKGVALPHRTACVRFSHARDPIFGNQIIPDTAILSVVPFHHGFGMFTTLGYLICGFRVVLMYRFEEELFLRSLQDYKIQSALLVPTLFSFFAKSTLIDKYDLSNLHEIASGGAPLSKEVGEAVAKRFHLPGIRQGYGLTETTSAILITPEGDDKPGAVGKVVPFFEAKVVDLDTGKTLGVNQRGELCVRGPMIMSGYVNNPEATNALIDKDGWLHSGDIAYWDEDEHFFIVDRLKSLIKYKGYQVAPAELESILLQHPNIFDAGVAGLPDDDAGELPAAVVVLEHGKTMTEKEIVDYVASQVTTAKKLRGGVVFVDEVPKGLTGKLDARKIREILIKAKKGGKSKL
smiles,measurement,setting,value
C[C@@H]1O[C@H](O[C@@H]2\C=C/C=C\C=C/C=C\C[C@H](C)OC(=O)/C=C\[C@H]3O[C@@H]3C[C@H](O)C[C@]3(O)C[C@@H](O)[C@@H](C(=O)O)[C@H](C2)O3)[C@@H](O)[C@H](N)[C@@H]1O (stereo in doubt),outcome,[1],inactive
same,"activity change, negative = inhibition",[2],-3.9% (inactive)
same,outcome,[3],inactive
same,Potency,[4],> 20.6 µM (inactive)
same,Potency,[5],> 20.6 µM (inactive)
same,Potency,[6],inactive
same,outcome,[7],inactive
same,"activity change, negative = inhibition",[8],2.21% (inactive)
same,max response,[8]; [14],-4.86%
same,max response,[8]; [15],0.155%
same,outcome,[9],inactive
same,Potency,[10],inactive
same,Potency,[11],inactive
same,Potency,[12],inactive
same,"activity, negative = inhibition","[13]; at 28.7 µM (top of the series), parasite line A",9.05% (inactive)
same,"activity, negative = inhibition","[13]; at 28.7 µM (top of the series), parasite line B",8% (inactive)
same,Potency,AS120,inactive
same,Potency,C2A,inactive
same,Potency,CP238,inactive
same,Potency,CP250,inactive
same,Potency,CP252,inactive
same,Potency,HB3,inactive
same,Potency,SC27B,inactive
c1ccc2c3c([nH]c2c1)[C@@H]1[C@H]2CC[C@H]([C@H]4CCCN[C@H]42)N1CC3,outcome,[1],inactive
same,outcome,[3],inactive
same,Potency,[5],> 20.6 µM (inactive)
same,Potency,[6],inactive
same,outcome,[7],inactive
same,"activity change, negative = inhibition",[8],-1.37% (inactive)
same,max response,[8]; [14],0.348%
same,max response,[8]; [15],-3.2%
CNCCC=C1c2ccccc2C=Cc2ccccc21,outcome,[1],inactive
same,outcome,[3],inactive
same,Potency,[6],inactive
same,"activity change, negative = inhibition",[8],-3.6% (inactive)
same,max response,[8]; [14],-2.2%
same,max response,[8]; [15],-8.1%
same,Potency,[10],inactive
CC(=O)C[C@H](c1ccc([N+](=O)[O-])cc1)c1c(O)c2ccccc2oc1=O,outcome,[1],inactive
same,outcome,[3],inactive
same,Potency,[6],inactive
same,outcome,[7],inactive
same,"activity change, negative = inhibition",[8],3.15% (inactive)
same,max response,[8]; [14],-11.4%
same,max response,[8]; [15],-10.7%
same,outcome,[9],inactive
same,Potency,[10],inactive
same,Potency,[11],inactive
same,Potency,[12],inactive
same,"activity, negative = inhibition",[13]; [16],7.55% (inactive)
same,"activity, negative = inhibition",[13]; [17],3.6% (inactive)
same,Potency,AS120,inactive
same,Potency,C2A,inactive
same,Potency,CP238,inactive
same,Potency,CP250,inactive
same,Potency,CP252,inactive
same,Potency,HB3,inactive
same,Potency,SC27B,inactive
C#C[C@@]1(O)CC[C@@H]2[C@@H]3CCC4=CC(=O)CC[C@@H]4[C@H]3CC[C@]21C,outcome,[1],inactive
same,outcome,[3],inactive
same,Potency,[6],inactive
same,outcome,[7],inactive
same,"activity change, negative = inhibition",[8],-2.83% (inactive)
same,max response,[8]; [14],-8.09%
same,max response,[8]; [15],-9.96%
same,Potency,[10],inactive
CCCCC[C@H](O)/C=C\[C@H]1[C@H](C/C=C\CCCC(=O)O)[C@@H](O)C[C@H]1O (tested in a mixture with another compound),outcome,[1],inactive
same,"activity change, negative = inhibition",[2],11.1% (inactive)
same,outcome,[3],inactive
same,Potency,[4],> 20.6 µM (inactive)
same,Potency,[5],> 20.6 µM (inactive)
same,Potency,[6],inactive
same,outcome,[7],inactive
same,"activity change, negative = inhibition",[8],-0.941% (inactive)
same,max response,[8]; [14],14.3%
same,max response,[8]; [15],13.4%
same,outcome,[9],inactive
same,Potency,[10],inactive
same,Potency,[11],inactive
same,Potency,[12],inactive
same,"activity, negative = inhibition",[13]; [16],-9.08% (inactive)
same,"activity, negative = inhibition",[13]; [17],-0.0944% (inactive)
same,Potency,AS120,inactive
same,Potency,C2A,inactive
same,Potency,CP238,inactive
same,Potency,CP250,inactive
same,Potency,CP252,inactive
same,Potency,HB3,inactive
same,Potency,SC27B,inactive
